From PubChem BioAssay AID1220 (Sanford-Burnham Center for Chemical Genomics, 2008) come the findings set out here.

One may read the inhibition as the relative decrease from the control value, in per cent.

Among all 190,000 compounds or so, about 1,300 (0.68%) were called active. Rule as the data show it: active = inhibition above about 50%; inactive = the rest. For the sample, actives were picked, then their nearest neighbours and some compounds at random.

The target of the experiment is Mannose-6-phosphate isomerase (Homo sapiens) (UniProt P34949). Put plainly: MPI inhibition at elevated mannose 6-phosphate – biochemical, fluorescence intensity, high mannose 6-phosphate, primary screen (AID 1220). As to conditions: recombinant PMI enzyme, coupled fluorescence intensity; at 20 µM; active compounds read high.
Mannose-6-phosphate isomerase (Homo sapiens), sequence (P34949 whole entry, looked up): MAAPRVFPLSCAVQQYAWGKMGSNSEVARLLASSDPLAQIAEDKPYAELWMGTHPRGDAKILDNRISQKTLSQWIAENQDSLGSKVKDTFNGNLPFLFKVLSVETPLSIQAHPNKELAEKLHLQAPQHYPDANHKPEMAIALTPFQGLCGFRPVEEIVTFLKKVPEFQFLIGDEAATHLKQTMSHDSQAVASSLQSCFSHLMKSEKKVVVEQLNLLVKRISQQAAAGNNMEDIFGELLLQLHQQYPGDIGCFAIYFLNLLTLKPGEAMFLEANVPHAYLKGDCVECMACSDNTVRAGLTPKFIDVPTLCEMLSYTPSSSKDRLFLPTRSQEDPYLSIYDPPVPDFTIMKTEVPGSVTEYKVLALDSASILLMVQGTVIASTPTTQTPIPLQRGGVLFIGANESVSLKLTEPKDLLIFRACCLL
For `Clc1ccc(Cn2cccn2)cn1`, the inhibition is 10.3% (inactive).

Take `CCCCSc1cnn(-c2ccccc2)c(=O)c1SCCCC`: the inhibition is 5.9% (inactive).

Regarding `COC(=O)C1=C(C)N(Cc2ccc(C)cc2)C(=O)/C1=C\c1ccc(O)c(OC)c1`, the inhibition was 58.7% (active).

`COc1ccc2c(c1)CC/C(=C\C=C\c1ccccc1OC)C2=O`: the inhibition is 53.3% (active).

Turning to `Cc1ccc(N2CCN(C(=S)c3ccc(-c4cccc([N+](=O)[O-])c4)o3)CC2)cc1`, the inhibition is 26.5% (inactive).

`N#CC(C#N)=Cc1cccn1-c1ccc(S(N)(=O)=O)cc1`: the inhibition was 0% (inactive).

Take `O=C(Oc1c(Cl)cc(Cl)c2cccnc12)N1CCOCC1`: the inhibition is 1.1% (inactive).

For the compound `O=C(C1=C[C@@H](c2ccc(C(F)(F)F)cc2)C[C@@H](OCCCCO)O1)N1CCOCC1`, the inhibition was -1.4% (inactive).

As for `O=C(O/N=C\c1ccc(N2CCOCC2)c([N+](=O)[O-])c1)c1ccc(F)cc1`, the inhibition is 8% (inactive).

For the compound `CN(C)C=C1C(=O)c2ccccc2C1=O`, the inhibition is 0.8% (inactive).

Consider `CCOC(=O)/C(C#N)=C1/C=CN(Cc2ccccc2)C=N1`, for which the inhibition is 1.1% (inactive).

For the compound `COc1ccc(NC(=O)C(c2cc3c(cc2[N+](=O)[O-])OCO3)N2CCN(C=O)CC2)cc1` (centres undefined), the inhibition is 65.9% (active).

Regarding `CC(=O)N1c2ccccc2NC2=C(C(=O)CCC2)C1c1ccc(F)cc1` (centres undefined), the inhibition was 13.6% (inactive).

In the case of `Cc1ccc(C(=O)ONc2ccc(N=NC(=O)c3ccccc3O)cc2)cc1`, the inhibition is -5.4% (inactive).

As for `CCOC(=O)C1CCN(C(=S)Nc2cccc(C)c2C)CC1`, the inhibition is 52.8% (active).

In the case of `C=CCN(C(=O)CCC(=O)Nc1cc(C)on1)C(C(=O)NC1CCCC1)c1cccnc1` (centres undefined), the inhibition is 12.1% (inactive).

Consider `CCC(=O)N1c2ccccc2NC2=C(C(=O)CCC2)C1c1ccc(N(C)C)cc1` (centres undefined), for which the inhibition was 16.3% (inactive).

As to `CCOc1cc(N2CCOCC2)c(OCC)cc1NC(=O)Cc1cccc(OC)c1`, the inhibition is 8.1% (inactive).

On to `C/C(=N\NC(=O)c1nn(C)c(C)c1Br)c1ccc(NC(=O)c2ccccc2F)cc1`, for which the inhibition is 10.7% (inactive).

With `Cc1cc(N/N=C/c2ccc(O)cc2O)nc(-c2ccccc2O)n1`, the inhibition is 52.9% (active).

As for `Cc1cccc(NC(c2ccc(O)cc2)c2ccc3ccc(C)nc3c2O)n1` (centres undefined), the inhibition was 8.7% (inactive).

With `CC1CCN(C(=O)CSc2nnc(CNc3ccc(F)cc3)n2Cc2ccco2)CC1`, the inhibition was 10.7% (inactive).

`COC(=O)C1CCN(Cc2ccc(OCCCN3CCN(c4ccc([N+](=O)[O-])cc4)CC3)cc2)CC1`: the inhibition was 14% (inactive).

Consider `CN1CN(C)c2cccc3cccc1c23`, for which the inhibition was 48.7% (inactive).

`CCc1cc[n+](-c2nc3ccccc3nc2C(=C=[N-])C#N)cc1`: the inhibition was 14.8% (inactive).

Turning to `CCOc1ccc(NC2=C(OC)C(=O)c3ccccc3C2=O)cc1`, the inhibition is 25.9% (inactive).

On to `CCOC(=O)C1CCN(C(=S)Nc2cc(C)ccc2C)CC1`, for which the inhibition is 7.3% (inactive).

As for `CC(=O)Nc1ccc(S(=O)(=O)NNC(=O)COc2cccc3ccccc23)cc1`, the inhibition is 1.3% (inactive).

In the case of `CCN(CC)c1ccc(/C=N/N2CCN(Cc3ccc(C)cc3C)CC2)c(O)c1`, the inhibition is 39.8% (inactive).

For `CCCc1[nH]n(-c2nc3ccccc3s2)c(=O)c1C=NCC(C)C`, the inhibition is 0.7% (inactive).

With `Cc1ccc([N+](=O)[O-])cc1S(=O)(=O)NCCc1c(C)[nH]c2c(C)cccc12`, the inhibition was -3% (inactive).

On to `O=C1C(Nc2ccc(O)cc2)=C/C(=N/S(=O)(=O)c2cccs2)c2ccccc21`, for which the inhibition was 47.6% (inactive).

With `Cc1c(C(=O)OC2CCCC2)[nH]c2c1C(=O)CC(c1ccco1)C2` (centres undefined), the inhibition was 23.1% (inactive).

For `CC1CCc2c(C(=O)Oc3cccc(-n4cnnn4)c3)csc2C1` (centres undefined), the inhibition was 15.6% (inactive).

As to `O=C(c1ccc2c3c(cccc13)CC2)C1CCCN(Cc2cccnc2)C1` (centres undefined), the inhibition is 11.4% (inactive).

In the case of `CCCC(=O)Nc1ccccc1N1CCN(C(=O)C(C)C)CC1`, the inhibition is -0.1% (inactive).

With `COc1cc(OC)c2c(O)c3c(c(-c4c5c(c(O)c6c(OC)cc(OC)cc46)CO[C@@H](C)[C@H]5O)c2c1)[C@H](O)[C@H](C)OC3`, the inhibition was 54.8% (active).

In the case of `CCNC(=O)/C(=C\C=C\c1ccccc1)NC(=O)c1ccc(Br)o1`, the inhibition is -11.4% (inactive).

In the case of `O=C(Cc1ccccc1F)Nc1cccc2cccnc12`, the inhibition was -1.1% (inactive).

`C/C(=C\C(=S)Nc1ccccc1)Nc1ccc2ccccc2c1`: the inhibition is 60% (active).

For `NC(=O)NNC(=S)Nc1cccc2ccccc12`, the inhibition was 27.8% (inactive).

`C#CCOCCOCCOCCNc1nc(N2CCN(C(=O)[C@H](C)n3cc(CCCN=C(N)N)nn3)CC2)nc(N2CCN(C(=O)[C@H](Cc3ccc(O)cc3)n3cc(CCO)nn3)CC2)n1`: the inhibition was -38% (inactive).

Consider `CC(C)Cn1[nH]c2c3c(ccc2c1=O)C(=O)c1ccccc1C3=O`, for which the inhibition is 60.3% (active).

Regarding `CC1CCCC(NC(=O)COC(=O)CSc2ccc3ccccc3c2)C1C` (centres undefined), the inhibition was 7.7% (inactive).

Consider `O=C(COc1cccc2c1CCN(Cc1ccc(Cl)cc1)C2=O)N1CCOCC1`, for which the inhibition was -2.4% (inactive).

Regarding `Nc1ccccc1N1CCOCC1`, the inhibition is -0.3% (inactive).

Turning to `CCOC(=O)N1CCC2(CC1)C(C#N)=C(N)Oc1c2c(C)nn1-c1cccc(Cl)c1`, the inhibition is -99.5% (inactive).

In the case of `O=C(Cc1cccc2ccccc12)NCCOc1ccccc1F`, the inhibition was 23.4% (inactive).

Consider `O=C1CC(=O)C(n2cncn2)C(c2ccc(Cl)cc2Cl)C1` (centres undefined), for which the inhibition is 14.4% (inactive).

Take `O=c1cc(N2CCCCCC2)[nH]c(=O)n1-c1ccccc1Cl`: the inhibition was -6.5% (inactive).

As for `COc1ccccc1NC(=O)c1ccc(-c2ccccc2F)o1`, the inhibition was -0.4% (inactive).

On to `O=Cc1ccc(-n2cc(C=O)c3ccccc32)cc1`, for which the inhibition is -5.3% (inactive).

Take `O=C(Cc1c(F)cccc1Cl)N1CCOCC1`: the inhibition is -13.4% (inactive).

`O=C(NCC(=O)N(c1cccnc1)C(C(=O)NC1CCCC1)c1ccccc1)c1ccco1` (centres undefined): the inhibition is -14.2% (inactive).

For the compound `CCOC(=O)C(=O)Nc1ccc([N+](=O)[O-])cc1OC`, the inhibition is 16.8% (inactive).

As to `O=C(O)CSc1nnc(-c2ccncc2)n1CCc1ccccc1`, the inhibition was -5.1% (inactive).

Consider `COc1ccc(CCC(=O)N2CC(C)OC(C)C2)cc1` (centres undefined), for which the inhibition was 5.2% (inactive).

With `CC(=O)c1c(C)[nH]c(C(=O)N2CCc3ccccc3C2)c1C`, the inhibition is 12.7% (inactive).

Take `Cc1nc2sc(C(c3ccccc3)N3CCOCC3)c(O)n2n1` (centres undefined): the inhibition was 3.4% (inactive).

In the case of `O=[N+]([O-])c1cc(CN2CCOCC2)c2cccnc2c1O`, the inhibition is 40.5% (inactive).

Take `O=C(O)c1cccc(NS(=O)(=O)c2ccc(C3CCCCC3)cc2)c1`: the inhibition is -7% (inactive).

As to `Cc1ccc(NC(=O)c2ccc(-n3cccn3)nc2)cc1`, the inhibition is 51.4% (active).

For `COc1ccc(CCN(Cc2cc3cc(C)cc(C)c3nc2Cl)C(=O)C2CC2)cc1`, the inhibition is 15.7% (inactive).

For `Cc1ccc2cn[nH]c2c1N`, the inhibition is 58.3% (active).

Take `O=C(O)c1cccc(NS(=O)(=O)c2ccc(-c3ccc(S(=O)(=O)Nc4cccc(C(=O)O)c4)cc3)cc2)c1`: the inhibition is 53.1% (active).

Take `CC1(C)OC(C)(C)/C(=C/Nc2ccccc2)C1=O`: the inhibition was 0.4% (inactive).

For `Cn1c(Cn2c(=O)sc3ccccc32)nnc1SCC(=O)Nc1ccccc1F`, the inhibition is 0.2% (inactive).

Turning to `COC(=O)Cc1ccc2oc(-c3cccnc3)nc2c1`, the inhibition is 1.9% (inactive).

As for `O=c1[nH]ccc2c([N+](=O)[O-])cccc12`, the inhibition is 55.2% (active).

As for `CC/C(=N\Nc1ccccc1[N+](=O)[O-])c1ccc(O)cc1`, the inhibition was -0.4% (inactive).

As to `COc1cc(CN2CCC(C(=O)NC3CCCC3)CC2)ccc1O`, the inhibition was 3.5% (inactive).

Consider `Cc1ccc2nc(SCC(=O)Nc3cccc(S(=O)(=O)N(C)C)c3)[nH]c2c1`, for which the inhibition was 10.5% (inactive).

Turning to `O=C1NC2=C(CCc3ccccc32)C(c2ccccc2)N1` (centres undefined), the inhibition was 2.3% (inactive).

Take `CC(=O)NC(CC(=O)NC12CC3CC(CC(C3)C1)C2)c1ccccc1` (centres undefined): the inhibition is 1.3% (inactive).

`O=C(NC1CCCCC1)Oc1cccc2ccccc12`: the inhibition was 61.4% (active).

Take `Cc1cc(C)cc(NC(=O)C2(c3cccs3)CCOCC2)c1`: the inhibition is 3.6% (inactive).

As to `O=S(=O)(Nc1ccccc1O)c1cccc2cccnc12`, the inhibition is 11.7% (inactive).

`CCN(CC)c1ccc(N=Cc2ccccc2[N+](=O)[O-])cc1`: the inhibition is 64.4% (active).

Consider `COc1ccc(C(C(=O)NC2CCCC2)N(Cc2ccccc2)C(=O)c2nsc(Cl)c2Cl)cc1` (centres undefined), for which the inhibition is 21.1% (inactive).

On to `O=c1/c(=C/c2ccc(CNS(=O)(=O)c3ccccc3)o2)sc2n1CCN=2`, for which the inhibition was 13.7% (inactive).

Consider `CCOC(=O)C1=C(O)C(=O)N(c2ccc(S(N)(=O)=O)cc2)C1c1ccc(OC)cc1` (centres undefined), for which the inhibition is 4.3% (inactive).

Turning to `COc1ccc(OC)c(C2CC(=O)N3CN(c4ccccc4F)CSC3=C2C#N)c1` (centres undefined), the inhibition is 17.1% (inactive).

Regarding `COCCNC(=O)CN1CCN(Cc2cccc(Cl)c2)C1=O`, the inhibition is 10.3% (inactive).

For the compound `CCOc1cc(/C=C2/C(=O)N(c3ccccc3)N=C2C)ccc1OC(=O)c1ccco1`, the inhibition is 43.2% (inactive).

With `Cc1[nH]c(=O)c(C#N)cc1-c1ccccc1`, the inhibition is 10.3% (inactive).

As for `Cc1cc(S(=O)(=O)Nc2ccc(N(C)C)cc2)c(C)s1`, the inhibition was 10.9% (inactive).

In the case of `CC(=O)c1c(C)oc2c1C(=O)c1ccccc1C2=O`, the inhibition is -9.9% (inactive).

In the case of `COc1cc(-c2nnc(COC(=O)c3cc(C)nc4ccc(C)cc34)o2)cc(OC)c1OC`, the inhibition is 13% (inactive).

As for `Cc1cc2nn(-c3cccc4ccccc34)nc2cc1N`, the inhibition was 75.5% (active).

As to `COn1c(C)c(C(C)=O)c2c3no[n+]([O-])c3ccc21`, the inhibition was 8.2% (inactive).

As for `CCOc1cc(N2CCOCC2)c(OCC)cc1NC1=NCCCCC1`, the inhibition is 50.1% (active).

Regarding `Cc1nc2c(c(=O)n1CCC1=CCCCC1)c1nc3ccccc3nc1n2/N=C/c1ccco1`, the inhibition is 15.8% (inactive).

As for `Cc1ccc(NC(=O)Nc2cccn(Cc3c(F)cccc3Cl)c2=O)cc1`, the inhibition was 55.7% (active).

Consider `O=S1(=O)NC(=NCCc2ccccn2)c2ccccc21`, for which the inhibition was -6.8% (inactive).

`COc1ccc(C(C)C)cc1S(=O)(=O)N1CCN(c2ccccc2)CC1`: the inhibition is 6.8% (inactive).

For `COc1ccc(NC(=S)Nc2ccc3nc(C)c(C)nc3c2)cc1`, the inhibition was 54.2% (active).

Regarding `CCOC(=O)Cc1nnc(-c2ccccc2)o1`, the inhibition was 40.2% (inactive).

For the compound `CCOC(=O)c1cc(CC)sc1/N=C/C1=C(O)CCCC1=O`, the inhibition is 14.3% (inactive).

For the compound `CCCCN(C)C1=CC2=CC(=C(C#N)C#N)CCC2CC1` (centres undefined), the inhibition is 51.1% (active).

For `Cc1cccc(N2C(=O)c3cccc(Oc4ccc(Cl)cc4)c3C2=O)c1`, the inhibition is 13.8% (inactive).

Consider `O=[N+]([O-])c1ccc(N2CCOCC2)cc1SCc1ccco1`, for which the inhibition was 68.5% (active).

With `O=C(NCc1ccco1)/C(=C/C=C/c1ccccc1)NC(=O)c1ccco1`, the inhibition was 6% (inactive).

Turning to `S=C(Nc1ccc(N2CCOCC2)cc1)Nc1ccc2snnc2c1`, the inhibition is 41% (inactive).

`CC1=C(C)/C(=N\OC(=O)/C=C/c2ccccc2)C=CC1=O`: the inhibition is 35.2% (inactive).
